Reference: PubChem BioAssay AID488864 (Broad Institute, 2010)
Potency and affinity values are given separately. Active and inactive are the calls of the source.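 How the source made its calls: active means ATP signal reduced by compound, with fitted active dose under ten times the top valid tested dose; inactive means the rest, compounds that increase ATP levels included.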

Assay: INS-1E beta-cell viability without cytokines, dose response, cytotoxicity control for beta-cell cytokine protection project, CellTiter-Glo luminescence, dry powder (AID 488864)
Details: INS-1E rat beta cells, 48 h, no cytokines; series mostly up to 26 µM; activity change, negative = ATP decrease: at the top concentration
With N#Cc1ccc2cc(Br)c(C(F)(F)P(=O)(O)O)cc2c1 the “activity change, negative = ATP decrease” value was -3.66% (inactive). With C[C@@H]1CN([C@@H](C)CO)C(=O)c2cccc(NC(=O)Nc3cccc4ccccc34)c2O[C@H]1CN(C)S(=O)(=O)c1ccccc1F the “activity change, negative = ATP decrease” value was 6.08% (inactive). With C[C@@H]1CN([C@@H](C)CO)C(=O)c2cccc(NC(=O)Nc3cccc4ccccc34)c2O[C@H]1CN(C)C(=O)Nc1ccc2c(c1)OCO2 the “activity change, negative = ATP decrease” value was -3.25% (inactive). For C[C@@H]1CN([C@@H](C)CO)C(=O)c2cccc(NC(=O)Nc3ccccc3)c2O[C@H]1CN(C)S(=O)(=O)c1ccc(Cl)cc1, the “activity change, negative = ATP decrease” value was 3.91% (inactive). In the case of C[C@@H]1CN([C@@H](C)CO)C(=O)c2cccc(NC(=O)Nc3cccc4ccccc34)c2O[C@H]1CN(C)S(=O)(=O)c1ccc2c(c1)OCO2, the “activity change, negative = ATP decrease” value is reported as -1.3% (inactive). With COc1ccc(S(=O)(=O)N(C)C[C@@H]2Oc3c(NC(=O)Nc4ccc5c(c4)OCO5)cccc3C(=O)N([C@@H](C)CO)C[C@H]2C)cc1 the “activity change, negative = ATP decrease” value was 9.54% (inactive). In the case of COc1ccc(S(=O)(=O)N(C)C[C@@H]2Oc3c(NS(=O)(=O)c4ccccc4)cccc3C(=O)N([C@@H](C)CO)C[C@H]2C)cc1, the “activity change, negative = ATP decrease” value is reported as 5.7% (inactive). With COc1ccc(S(=O)(=O)N(C)C[C@@H]2Oc3c(NC(=O)Nc4cccc5ccccc45)cccc3C(=O)N([C@@H](C)CO)C[C@H]2C)c(OC)c1 the “activity change, negative = ATP decrease” value was 7.76% (inactive). In the case of C[C@@H]1CN([C@@H](C)CO)C(=O)c2cccc(NC(=O)Nc3cccc4ccccc34)c2O[C@H]1CN(C)S(=O)(=O)c1ccc(Cl)cc1, the “activity change, negative = ATP decrease” value is reported as 3.29% (inactive). For C[C@@H]1CN([C@@H](C)CO)C(=O)c2cccc(NC(=O)Nc3cccc4ccccc34)c2O[C@H]1CN(C)S(C)(=O)=O, the “activity change, negative = ATP decrease” value was 1.3% (inactive). In the case of COc1ccc(S(=O)(=O)N(C)C[C@@H]2Oc3c(NC(=O)Nc4cccc5ccccc45)cccc3C(=O)N([C@@H](C)CO)C[C@H]2C)cc1OC, the “activity change, negative = ATP decrease” value is reported as 1.83% (inactive). With COc1ccc(S(=O)(=O)N(C)C[C@H]2Oc3c(NC(=O)Nc4cccc5ccccc45)cccc3C(=O)N([C@@H](C)CO)C[C@@H]2C)cc1 the “activity change, negative = ATP decrease” value was 9.1% (inactive). With COc1ccc(S(=O)(=O)N(C)C[C@@H]2Oc3c(NC(=O)Nc4c(C)noc4C)cccc3C(=O)N([C@@H](C)CO)C[C@H]2C)cc1 the “activity change, negative = ATP decrease” value was 2.2% (inactive). In the case of C[C@@H]1CN([C@@H](C)CO)C(=O)c2cccc(NC(=O)Nc3cccc4ccccc34)c2O[C@H]1CN(C)S(=O)(=O)c1ccc2c(n1)N(C)CCO2, the “activity change, negative = ATP decrease” value is reported as 11.8% (inactive). With C[C@@H]1CN([C@@H](C)CO)C(=O)c2cccc(NC(=O)Nc3ccccc3)c2O[C@H]1CN(C)S(=O)(=O)c1ccc(F)cc1 the “activity change, negative = ATP decrease” value was -0.503% (inactive). With COc1ccc(S(=O)(=O)N(C)C[C@@H]2Oc3c(NC(=O)NC4CCCCC4)cccc3C(=O)N([C@@H](C)CO)C[C@H]2C)cc1 the “activity change, negative = ATP decrease” value was 6.92% (inactive). For COc1ccc(S(=O)(=O)N(C)C[C@@H]2Oc3c(NC(=O)c4cc(C)nn4C)cccc3C(=O)N([C@@H](C)CO)C[C@H]2C)cc1, the “activity change, negative = ATP decrease” value was 4.75% (inactive). For COc1ccc(S(=O)(=O)N(C)C[C@@H]2Oc3c(NS(=O)(=O)c4cn(C)cn4)cccc3C(=O)N([C@@H](C)CO)C[C@H]2C)cc1, the “activity change, negative = ATP decrease” value was -1.6% (inactive). In the case of COc1ccc(S(=O)(=O)N(C)C[C@H]2Oc3c(NC(=O)Nc4cccc5ccccc45)cccc3C(=O)N([C@H](C)CO)C[C@H]2C)cc1, the “activity change, negative = ATP decrease” value is reported as 5.53% (inactive). In the case of COc1ccc(S(=O)(=O)N(C)C[C@@H]2Oc3c(NC(=O)Nc4cccc5ccccc45)cccc3C(=O)N([C@H](C)CO)C[C@H]2C)cc1, the “activity change, negative = ATP decrease” value is reported as 13.1% [at 23.5 µM] (inactive). For C[C@@H]1CN([C@H](C)CO)C(=O)c2cccc(NC(=O)Nc3cccc4ccccc34)c2O[C@H]1CN(C)S(=O)(=O)c1ccc(Cl)cc1, the “activity change, negative = ATP decrease” value was 6.88% (inactive). With COc1ccc(S(=O)(=O)N(C)C[C@@H]2Oc3c(NC(=O)C4CC4)cccc3C(=O)N([C@@H](C)CO)C[C@H]2C)cc1 the “activity change, negative = ATP decrease” value was 1.69% [at 23.5 µM] (inactive). With COc1ccc(S(=O)(=O)N(C)C[C@@H]2Oc3c(NC(=O)C4CCOCC4)cccc3C(=O)N([C@@H](C)CO)C[C@H]2C)cc1 the “activity change, negative = ATP decrease” value was -5.52% [at 23.5 µM] (inactive). For COc1ccc(S(=O)(=O)N(C)C[C@@H]2Oc3c(NC(=O)Nc4cccc5ccccc45)cccc3C(=O)N([C@H](C)CO)C[C@@H]2C)cc1, the “activity change, negative = ATP decrease” value was 1.09% (inactive). With COc1ccc(S(=O)(=O)N(C)C[C@@H]2Oc3c(NC(=O)Nc4cccc5ccccc45)cccc3C(=O)N([C@@H](C)CO)C[C@H]2C)cc1F the “activity change, negative = ATP decrease” value was 12% (inactive). In the case of COc1ccc(S(=O)(=O)N(C)C[C@@H]2Oc3c(NC(=O)Nc4cccc5ccccc45)cccc3C(=O)N([C@@H](C)CO)C[C@H]2C)cc1, the “activity change, negative = ATP decrease” value is reported as 11.3% (inactive). With C[C@@H]1CN([C@H](C)CO)C(=O)c2cccc(NC(=O)Nc3ccccc3)c2O[C@H]1CN(C)S(=O)(=O)c1ccc(Cl)cc1 the “activity change, negative = ATP decrease” value was 7.7% (inactive). For COc1ccc(S(=O)(=O)N(C)C[C@@H]2Oc3c(NC(=O)NC(C)C)cccc3C(=O)N([C@@H](C)CO)C[C@H]2C)cc1, the “activity change, negative = ATP decrease” value was 1.96% (inactive). With COc1ccc(S(=O)(=O)N(C)C[C@@H]2Oc3c(NC(=O)Nc4cccc5ccccc45)cccc3C(=O)N([C@@H](C)CO)C[C@@H]2C)cc1 the “activity change, negative = ATP decrease” value was 3.54% (inactive).
